Measurements published in PubChem BioAssay.
Measured potencies and affinities stand elsewhere. The source made the active and inactive calls. No cut-off is given here; in the data, nearly all actives have IC50 up to about 0.98 µM.

Target: Calcium-dependent protein kinase 1 (Plasmodium falciparum (isolate 3D7)) (UniProt P62344)
Test: PfCDPK1 kinase inhibitors, biochemical, TCAMS library (AID 1159585);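 note: inhibitors leave more ATP so luminescence rises with inhibition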
Conditions: recombinant PfCDPK1, Kinase-Glo ATP depletion luminescence

Calcium-dependent protein kinase 1 (Plasmodium falciparum (isolate 3D7)), sequence (P62344 whole entry, looked up): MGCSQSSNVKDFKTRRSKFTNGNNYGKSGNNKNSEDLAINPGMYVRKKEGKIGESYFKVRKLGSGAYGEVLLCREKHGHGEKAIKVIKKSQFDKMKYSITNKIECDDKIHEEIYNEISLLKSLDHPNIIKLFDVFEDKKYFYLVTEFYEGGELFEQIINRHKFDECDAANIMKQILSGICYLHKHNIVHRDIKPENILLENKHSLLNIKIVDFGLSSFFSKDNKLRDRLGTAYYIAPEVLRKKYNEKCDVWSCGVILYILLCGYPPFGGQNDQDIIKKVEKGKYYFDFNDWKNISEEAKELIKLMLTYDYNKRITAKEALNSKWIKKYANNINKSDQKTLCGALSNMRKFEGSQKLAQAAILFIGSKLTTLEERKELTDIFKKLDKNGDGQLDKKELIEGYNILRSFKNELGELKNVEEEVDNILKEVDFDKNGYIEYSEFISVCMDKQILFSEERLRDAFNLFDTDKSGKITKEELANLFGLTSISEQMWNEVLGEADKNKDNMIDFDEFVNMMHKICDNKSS

outcome, inactive:
CCOC(=O)NC1=NC(C)(C)N(OCCCOc2ccc(C)cc2C)C(NC(=O)OCC)=N1
Cc1ccc2c(c1)c(-c1ccccc1)c(-c1ccccc1)n2CC(O)CN1CCN(CC=Cc2ccccc2)CC1 (stereo unspecified)
COc1ccc2nccc(NC(=O)C3(O)CCC(NCc4ccc5c(c4)NCCS5)CC3)c2n1 (stereo unspecified)
O=C(NCc1ccc(F)cc1)c1cnc(N2CCN(c3ccncc3)CC2)c(Cl)c1
CC1(C)N=C(N)N=C(N)N1OCCc1ccccc1
Cc1ccccc1C1CCN(C2CCC(NC(=O)c3cc4cc(C(C)C)ccc4[nH]3)CC2)CC1 (stereo unspecified)
O=C(NCC1CCN(Cc2cccc(C(F)(F)F)c2)C1)c1cc(-c2cccc(Cl)c2)cs1 (stereo unspecified)
COc1ccc(CCNCCCCCCNCCc2ccc(Cl)c3ccccc23)cc1OC
Cn1nccc1C(=O)NCCNCc1cccc(-c2csc(-c3nc4ccccc4[nH]3)c2)c1
c1ccc(COc2ccccc2COc2ccccc2-c2ccc3cccnc3n2)cc1
O=C(/C=C/c1ccc(Cl)c(Cl)c1)NCCCCCN1CCC(NC(=O)Nc2ccc(F)c(Cl)c2)CC1
CN(C)Cc1cccc2[nH]c(-c3csc(Cc4cc(Cl)ccc4OCc4ccccc4)n3)nc12
Cc1c(-c2cccc(C(C)(C)NC3CCN(Cc4ccccc4)CC3)c2)cnc(N)c1C
CCc1sc(N2CCN(C)CC2)nc1C(=O)Nc1ccc(F)cc1C(F)(F)F
Cc1cc(NN=Cc2cccc(Cl)c2)c2cc(F)ccc2n1
COc1cccc(C(=O)NCCc2cccc(Cl)c2)c1Oc1ccccc1
